Consider 36 compounds from PubChem BioAssay.

The source made the active and inactive calls.

The test in a line: growth of efflux-deficient E. coli DRC39 – strain DRC39, OD650, 48 h, E. coli filamentation inducers, primary screen (AID 1179).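 Further: screen aims at cell division blockers that make cells filament.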 Conditions: E. coli DRC39 delta-acrAB growth, higher = more signal, called active from +8 up or from −8 down.
Regarding `COC(=O)[C@H](C)NC(=O)CCC1CC(OC(=O)NCc2cccc3ccccc23)CC2(CCCC(COC(=O)NCc3ccccc3)O2)O1` (stereo partly specified), the z-score was 0.324 (inactive).
As to `O=C1CCCC=C1C(O)C1CCCCC1` (stereo unspecified), the z-score is 0.456 (inactive).
Then `COc1ccc(COC(=O)NN=C2C[C@@H](O)[C@@H](O)[C@@H]3[C@@H]4C(=O)N(Cc5ccccc5)C(=O)[C@@H]4CC[C@@H]23)cc1`, with 0.935 (inactive).
Then `CO[C@H]1COC(=O)CC=C[C@H](C)[C@H](OC)COC(=O)[C@@H](C)NC(=O)CC=C[C@@H]1C`, with -0.0133 (inactive); and `CC(C)CON=C1[C@H]2CCn3c(=O)n(C)c(=O)n3[C@H]2[C@H](O)[C@@H]2O[C@H]12`, with -0.0718 (inactive); and `CCOC(=O)CCN1C(=O)[C@H]2[C@H]3[C@H](O)[C@H](O)CC(=NOCC=C(C)CCC=C(C)C)[C@@H]3CC[C@H]2C1=O`, with -0.209 (inactive).
For `CC[C@@H](c1ccccc1)n1c(=O)n2n(c1=O)[C@H]1[C@H](O)[C@@H]3O[C@@H]3C(=NOCc3ccccc3)[C@H]1CC2`, the z-score was -0.95 (inactive).
The value for `CC(CCN1CCCc2nc(C)c(C)cc21)=NO[C@@H](C)c1cn([C@H](CO)Cc2ccccc2)nn1` was 0.961 (inactive); that for `COC(=O)[C@H](C)NC(=O)CCC1CC(OC(=O)NCCc2ccc(F)cc2)CC2(CCCC(COC(=O)NCC3CCCCC3)O2)O1` (stereo partly specified) was -0.741 (inactive).
For `CCOC(=O)[C@H](Cc1ccccc1)NC(=O)CCC1CC(OC(=O)NCc2ccc3c(c2)OCO3)CC2(CCCC(COC(=O)NCCCN3CCCC3=O)O2)O1` (stereo partly specified), the z-score was 0.186 (inactive).
Then `CC(CCC(=O)OC[C@H]1O[C@H](C#Cc2ccccc2)C=C[C@@H]1Oc1ccc(C)cc1)=NOC[C@@H](C)[C@H](OCc1ccccc1)C(C)C`, with -0.931 (inactive); and `CCN1C(=O)[C@H]2[C@H]3[C@H](O)[C@H](O)CC(=NOC[C@@H](O)[C@H]4O[C@@H]5OC(C)(C)O[C@@H]5[C@H]4O)[C@@H]3CC[C@H]2C1=O`, with 0.144 (inactive).
The value for `CC(C)CON=C1C[C@@H](O)[C@@H](O)[C@@H]2[C@@H]3C(=O)N(Cc4ccc5c(c4)OCO5)C(=O)[C@@H]3CC[C@@H]12` was -0.563 (inactive).
For the compound `C=CC[C@@H]1C=C[C@H](ON=C2C[C@@H](O)[C@@H](O)[C@@H]3[C@@H]4C(=O)N(CC)C(=O)[C@@H]4CC[C@@H]23)[C@@H](CO)O1`, the z-score was -1.5 (inactive).
The value for `CO[C@H]1COC(=O)CCC[C@H](C)[C@H](OC)COC(=O)CC=C[C@@H]1C` was 0.757 (inactive); that for `COc1ccc2c(c1)O[C@@H](c1cccc(C(F)(F)F)c1)[C@H](O)C2=O` was 1.34 (inactive).
The value for `CC(CCN1CCCc2nc(C)c(C)cc21)=NOC[C@@H](O)COCc1ccco1` was 0.948 (inactive); that for `CCN1C(=O)[C@H]2[C@H]3[C@H](O)[C@H](O)CC(=NO[C@@H]4O[C@H](CO)[C@@H](O)[C@H](O)[C@H]4O)[C@H]3CC[C@H]2C1=O` was -0.446 (inactive); that for `CCOC(=O)[C@H](CC(C)C)NC(=O)CCC1CC(OC(=O)NCc2ccc3c(c2)OCO3)CC2(CCCC(COC(=O)NCCOc3ccccc3)O2)O1` (stereo partly specified) was -0.875 (inactive).
Then `O=C1C2=CC[C@H]3C(=O)N(c4ccc(F)cc4F)C(=O)[C@H]3[C@H]2[C@H](O)[C@@H]2O[C@H]12`, with -0.0889 (inactive); and `CC(=O)OC[C@H]1O[C@H](C#CCCc2ccccc2)C=C[C@@H]1OC(C)=O`, with -0.406 (inactive); and `CC(C)=NOC(C)CN1CCCc2nc(C)c(C)cc21` (stereo unspecified), with -0.726 (inactive).
For the compound `COC(=O)[C@H](C)NC(=O)CCC1CC(OC(=O)NCc2cccc3ccccc23)CC2(CCCC(COC(=O)NCCOc3ccccc3)O2)O1` (stereo partly specified), the z-score is -0.693 (inactive).
With `C[C@@H]1CC[C@@H](C(=O)O)N[C@H]1c1cccc(N2CCOCC2)c1`, the z-score was 1.13 (inactive).
For `COC(=O)[C@@H]1CC[C@H](C)[C@@H](c2ccc(Br)cc2)N1C[C@H](O)CN=[N+]=[N-]`, the z-score was -1.18 (inactive).
With `CCOC(=O)[C@H](Cc1ccccc1)NC(=O)CCC1CC(OC(=O)NCCc2ccc(F)cc2)CC2(CCCC(COC(=O)NCc3cccc(C(F)(F)F)c3)O2)O1` (stereo partly specified), the z-score is 0.0159 (inactive).
The value for `COc1cccc([C@H]2Oc3ccc(OC)cc3C(=NOCC[C@@H]3C=C[C@H](OC(C)=O)[C@@H](COC(C)=O)O3)[C@@H]2O)c1` was -0.53 (inactive); that for `CC(=O)OC[C@H]1O[C@H](CC=NO[C@@H](C)c2cc(-c3c(C)cc(C)cc3C)no2)C=C[C@@H]1OC(C)=O` was 0.105 (inactive).
The value for `CCOC(=O)NN=C1C[C@@H](O)[C@@H](O)[C@@H]2[C@@H]3C(=O)N(c4ccc(F)cc4F)C(=O)[C@@H]3CC[C@H]12` was 0.498 (inactive); that for `O=C1[C@H]2[C@H]3[C@H](O)[C@H](O)CC(=NO[C@@H]4O[C@H](CO)[C@@H](O)[C@H](O)[C@H]4O)[C@H]3CC[C@H]2C(=O)N1C[C@@H]1CCCO1` was 0.595 (inactive); that for `CCOC(=O)[C@H](Cc1ccccc1)NC(=O)CCC1CC(OC(=O)NCCc2ccc(F)cc2)CC2(CCCC(COC(=O)NCCC(C)C)O2)O1` (stereo partly specified) was -0.203 (inactive).
The value for `CO[C@H]1COC(=O)[C@H](C)COC(=O)[C@@H](OCc2ccccc2)C=C[C@@H]1C` was 0.636 (inactive); that for `O=C1[C@H]2[C@H]3[C@H](O)[C@H](O)CC(=NOC[C@@H](O)COCc4ccco4)[C@@H]3CC[C@H]2C(=O)N1Cc1ccccc1` was 0.616 (inactive).
Turning to `CC(C)=CCCC(C)=CCON=C1C[C@@H](O)[C@@H](O)[C@@H]2[C@@H]3C(=O)N(Cc4ccc5c(c4)OCO5)C(=O)[C@@H]3CC[C@H]12`, the z-score is 0.0551 (inactive).
Then `COC(=O)[C@H](C)NC(=O)CC=C[C@@H](C)[C@@H]1C=C[C@H](O)[C@@H](CO)O1`, with 0.384 (inactive).
As for `COc1ccc(COC(=O)NN=C2C[C@@H](O)[C@@H](O)[C@@H]3[C@@H]4C(=O)N(C[C@@H]5CCCO5)C(=O)[C@@H]4CC[C@@H]23)cc1`, the z-score is 1.11 (inactive).
